Growth data for 29 compounds are collected here from PubChem BioAssay (NCI).

The structures appear in SMILES notation. Compounds without any hit were thinned out: in the full panel of roughly 83,000, 20% have a hit.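 48-hour exposure, single concentration, 96-well plates; percent growth endpoint where 0 means no net growth. Active: below 10.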 Values without a mark were called inactive. Active and inactive are the calls of the source.

Holding throughout (test): NCI-60 one-dose screen, 48 h (100 = growth as untreated, 0 = no growth, -100 = all killed)
Holding throughout (settings): 10 µM unless noted

In test [1] the test system is T-47D breast.
The subject of test [2] is BT-549 breast.
Test [3] has as its system MDA-MB-435 melanoma.
In test [4] the test system is SW-620 colon.
Test [5] has as its system MCF7 breast.
The test system of test [6] is HCT-116 colon.
In test [7] the test system is HCC-2998 colon.
Test [8] has as its system KM12 colon.

Take `O=C(N/N=C/c1ccc(Cl)cc1)c1ccc(NC(=O)c2ccccn2)cc1`: the growth in test [1] was 52.1%; in test [2], 62.7%; in test [3] it was 63.8%; in test [4], 71.5%; in test [5], 52.3%; in test [6] it was 5.15% (active). Besides, the figures for the growth in test [7] and in test [8] were 72.3% and 73.2%, respectively.
For `C[C@H]1[C@H](C)CC[C@]2(C(=O)NCCNCCN)CC[C@]3(C)C(=CC[C@@H]4[C@@]5(C)CCC(=O)C(C)(C)[C@@H]5CC[C@]43C)[C@H]12`, the growth in test [1] was 39.8%; in test [2], 92.3%; in test [3], -75.7% (active); in test [4] it was -74.7% (active); in test [5], 12.6%; in test [6], -51.8% (active). The growth is -43.7% (active) in test [7] and 11.4% in test [8].
Turning to `C[C@@H]1NC(=O)[C@H](Cc2ccccc2)N(Cc2cccnc2)C1=O`, the growth in test [1] was 94.6%; in test [2], 73.2%; in test [3] it was 104%; in test [4] it was 97.2%; in test [5], 91.5%; in test [6], 71%. Also, the growth in test [7] is 106%; in test [8] it was 103%.
Take `CCCC(O)Cn1ncc(C(=O)OCC)c1NC(=O)NCc1cccc(C(F)(F)F)c1` (configuration not stated): the growth in test [1] was 73.2%; in test [2], 77.8%; in test [3], 103%; in test [4] it was 106%; in test [5], 97.6%; in test [6], 61.4%. Further, the growth in test [7] is 85.3%; in test [8], 103%.
Take `C=C1C(=O)O[C@@H]2C3C(=C(C)CC[C@@H]12)CC1O[C@]13C` (some centres not stated): the growth in test [1] is 56.8% [6.75 µM]; in test [2], 76.3% [6.75 µM]; in test [3], 75.5% [6.75 µM]; in test [4], 71.8% [6.75 µM]; in test [5], 44.2% [6.75 µM]; in test [6], 46.1% [6.75 µM]. Also, the growth in test [7] was 108% [6.75 µM]; in test [8], 102% [6.75 µM].
Take `O=C(Cn1nc(-c2cccc3ccccc23)ccc1=O)NCc1cccc(Cl)c1`: the growth in test [1] is 9.17% [50 µM] (active); in test [2], 44.3% [50 µM]; in test [3], 45.5% [50 µM]; in test [4] it was 55% [50 µM]; in test [5] it was 20.1% [50 µM]; in test [6], 33.5% [50 µM]. The values for the growth in test [7] and in test [8] were 54.6% [50 µM] and 41.7% [50 µM], respectively.
Turning to `Cc1ccc(NC(=O)c2cc3ccccc3cc2O)c(C)c1`, the growth in test [1] is 97.2%; in test [2], 75.9%; in test [3], 72.5%; in test [4] it was 78.1%; in test [5] it was 92.7%; in test [6] it was 75.8%. In addition, the growth is 96.7% in test [7] and 83.1% in test [8].
On to `COc1ccc(C/C(C)=C(\c2ccc(Cl)cc2)c2ccc(OCCCN(C)C)cc2)cc1`, for which the growth is 62.1% in test [1]; 91.3% in test [2]; 82.6% in test [3]; 60.8% in test [4]; 16.2% in test [5]; 60.3% in test [6]. For the same compound, the growth in test [7] was 47.1%; in test [8], 68.6%.
Turning to `COc1cccc(-c2cn3nc(-c4cn(C)c5ccccc45)sc3n2)c1`, the growth in test [1] was 89.9%; in test [2], 102%; in test [3], 36.5%; in test [4], 89.7%; in test [5], 79.5%; in test [6] it was 91.7%. Besides, the growth in test [7] was 93.5%; in test [8] it was 72.6%.
As for `CCCCC#Cc1c(I)n(C2OC(CO[Si](C)(C)C(C)(C)C)C3OC(C)(C)OC32)c(=O)n(C(=O)c2ccccc2)c1=O` (configuration not stated), the growth in test [1] is -10.1% (active); in test [2], 27.5%; in test [3], 44.8%; in test [4] it was -49.2% (active); in test [5], 28.9%; in test [6], 14.7%. Besides, the growth is -9.34% (active) in test [7] and 71.7% in test [8].
As for `Cn1cc(-c2csc(-c3cn(C)c4ccccc34)n2)c2cnccc21`, the growth in test [1] was 67.4%; in test [2], 87.8%; in test [3] it was -79.4% (active); in test [4], -47.6% (active); in test [5] it was 10.5%; in test [6] it was -74.6% (active). Moreover, the growth in test [7] is -63.4% (active); in test [8] it was 26.6%.
For `CS(=O)(=O)Nc1cc(-c2ccc3ncnc(Nc4ccc(F)c(Cl)c4)c3c2)ccc1Cl`, the growth in test [1] is 12.2%; in test [2] it was 49.4%; in test [3], 58.2%; in test [4], 75.4%; in test [5], 23.9%; in test [6], 59.5%. Further, the growth was 79.9% in test [7] and 52.7% in test [8].
With `O=C(NNc1nc2cc(F)ccc2n2c(CN3CCOCC3)ccc12)c1ccccc1`, the growth was 11.8% in test [1]; 25.7% in test [2]; 27.3% in test [3]; -1.14% (active) in test [4]; -6.31% (active) in test [5]; 0.232% (active) in test [6]. Also, the values for the growth in test [7] and in test [8] were 32.8% and 12.2%, respectively.
As for `COc1cc([C@@H](CCO)C[C@H](C)c2ccc3ccccc3c2)cc(OC)c1OC`, the growth is 45.3% in test [1]; 26% in test [2]; 2.44% (active) in test [3]; 18.9% in test [4]; 18.8% in test [5]; 18.7% in test [6]. Moreover, the growth in test [7] was 56.1%; in test [8] it was 26.3%.
As to `COc1ccc2[nH]cc(-c3nonc3-c3c[nH]c4ccc(Br)cc34)c2c1`, the growth in test [1] is 3.83% (active); in test [2], 74.9%; in test [3], 65.8%; in test [4], 59.5%; in test [5] it was 31.2%; in test [6], 36.7%. Further, the growth was 22.2% in test [7] and 15.5% in test [8].
Take `N#Cc1ccc(O)c(C2=NCC(c3ccc(-c4ccccc4)cc3)O2)c1` (configuration not stated): the growth in test [1] was -1.94% (active); in test [2], 16.3%; in test [3] it was 26.8%; in test [4], 23.9%; in test [5], 10.3%; in test [6] it was 9.12% (active). The growth in test [7] was 34.8%; in test [8], 16.6%.
As for `Cn1c(=O)c2[nH]c(SC/C(=N/O)c3ccc(Br)cc3)nc2n(C)c1=O`, the growth in test [1] was 23.1%; in test [2] it was 28.3%; in test [3] it was 52%; in test [4], 92.7%; in test [5] it was 69.1%; in test [6], 28.3%. For the same compound, the results for the growth in test [7] and in test [8] were 16.8% and 56.9%, respectively.
As to `O=C(Nc1nc(Cl)nc(Nc2ccc(N3CCOCC3=O)cc2)n1)c1ccc(Cl)s1`, the growth in test [1] is 71.7%; in test [2], 106%; in test [3], 96.4%; in test [4] it was 76.1%; in test [5] it was 59.1%; in test [6], 84.3%. Moreover, the growth was 82.3% in test [7] and 90.6% in test [8].
Take `O=C(Nc1ccc(Oc2cccc(Cl)c2)c(Cl)c1)c1cccnn1`: the growth is 72.4% in test [1]; 98.5% in test [2]; 77.6% in test [3]; 105% in test [4]; 91.7% in test [5]; 66.7% in test [6]. Also, the growth in test [7] was 95.2%; in test [8] it was 85.3%.
Regarding `CC1(C)CC[C@]23CC[C@]4(C)[C@H](CC[C@@H]5[C@@]6(C)CCNCC(C)(C)[C@@H]6CC[C@]54C)[C@H]2[C@H]1OC3`, the growth in test [1] is 77.8%; in test [2], 94.2%; in test [3], 86.5%; in test [4] it was 49.9%; in test [5], 91.5%; in test [6] it was 55%. Moreover, the growth in test [7] is 28.6%; in test [8], 81.4%.
Turning to `CN1CCOCCN(C)Cc2ccc3ccc(cc3c2)CN(C)CCOCCN(C)Cc2ccc3ccc(cc3c2)C1`, the growth in test [1] was 119%; in test [2] it was 93.6%; in test [3], 82.9%; in test [4], 22.4%; in test [5] it was 77.5%; in test [6] it was 28.3%. Also, the growth in test [7] was 100%; in test [8], 73.7%.
Take `CC[C@H](Nc1nc(N)nc(C)c1C#N)c1nc2cccc(CN(C)c3ncc(C(=O)NO)cn3)c2c(=O)n1-c1ccccc1`: the growth in test [1] is -23.1% (active); in test [2] it was 34.6%; in test [3] it was -3.69% (active); in test [4] it was 3.51% (active); in test [5], 10.8%; in test [6] it was -19.7% (active). Also, the growth in test [7] is -7.29% (active); in test [8], 16.4%.
For the compound `O=c1oc2c(cnc3ccccc32)cc1-c1cccc(Cl)c1`, the growth was 107% in test [1]; 115% in test [2]; 97% in test [3]; 106% in test [4]; 99.2% in test [5]; 105% in test [6]. Besides, the growth in test [7] was 109%; in test [8], 110%.
On to `C=C(C)[C@@H]1CC[C@]2(C)[C@H](C=CC3=C4C[C@@](C)(CO)CC[C@]4(C)CC[C@]32C)[C@@]1(C)CCCN`, for which the growth in test [1] is -43.7% (active); in test [2], 80%; in test [3], -96.8% (active); in test [4] it was -80.8% (active); in test [5], -78.5% (active); in test [6], -86.5% (active). Also, the growth was -92% (active) in test [7] and -71.7% (active) in test [8].
As to `COc1ccc(-c2cc(-c3cc(OC)ccc3OC)nc(SCC(C)=O)c2C#N)cc1`, the growth is 57.9% in test [1]; 61% in test [2]; 36.1% in test [3]; 92.1% in test [4]; 70.6% in test [5]; 74% in test [6]. Moreover, the growth in test [7] was 84.5%; in test [8] it was 60.2%.
`CCCn1c(=S)sc2c(NNC(C)=O)nc(C)nc21`: the growth in test [1] was 78.9%; in test [2], 110%; in test [3] it was 115%; in test [4] it was 101%; in test [5], 95.9%; in test [6], 95.3%. Further, the growth in test [7] was 94.8%; in test [8], 97%.
As to `O=c1oc2c(cc1-c1ccccc1)c[n+]([O-])c1ccccc21`, the growth is 91% in test [1]; 95.5% in test [2]; 101% in test [3]; 103% in test [4]; 91.1% in test [5]; 98.8% in test [6]. Also, the growth in test [7] is 107%; in test [8], 104%.
Consider `Cc1cc(O)cc(-c2nn(C)cc2-c2cc(N3CCOCC3)nc(-c3cccnc3)n2)c1`, for which the growth in test [1] is 28.8%; in test [2], 36.3%; in test [3], 3.68% (active); in test [4] it was 38.4%; in test [5] it was 14.9%; in test [6], 17.3%. Further, the growth in test [7] is 63%; in test [8], 28.9%.
As for `COc1ccc2c(c1)oc1c(C)c3c(c(C)c12)C(=O)N(CCOS(C)(=O)=O)C3=O`, the growth is 103% in test [1]; 90% in test [2]; 94.9% in test [3]; 94.2% in test [4]; 73.7% in test [5]; 94.1% in test [6]. Also, the growth in test [7] was 100%; in test [8], 107%.
